Results as given in PubChem BioAssay (NCI).
The panel holds about 83,000 compounds, 20% with a hit somewhere; the sample as a whole holds those more often.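 Note: values are percent growth. 100 is the growth of untreated cells, values between 100 and 0 indicate rising inhibition; between -100 and 0 indicates cell death.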 Activity calls are given as the source filed them. Rule for the calls: active = growth percent below 10; inactive = the rest.

test system: MDA-MB-468 breast; experiment: NCI-60 one-dose screen, 48 h (100 = growth as untreated, 0 = no growth, -100 = all killed); settings: 10 µM unless noted

Row | SMILES | growth
1 | Oc1ccccc1C=NCC1CCC(CN=Cc2ccccc2O)CC1 (centres undefined) | 74.4% (inactive)
2 | Cc1nc2ccccc2c(/C=C/c2ccc(F)cc2)c1C(=O)/C=C/c1ccccc1 | 17% (inactive)
3 | O=C1CCCN1c1cccc2cccnc12 | 98.8% (inactive)
4 | COc1ccc(Cc2cc(-c3ccccc3C)n[nH]c2=O)cc1 | 91.1% (inactive)
